Several values for one entry are separate records, joined by “and”; a condition that tells them apart may be missing. Equal values may be shown once. This is part of a sample that, as a whole, favours compounds with a hit. Of some 83,000 tested, about 20% had one in any assay.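 Single-dose data. Exposure time 48 hours. Values below 10 considered active.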 The source holds several records for some structures; these can differ, active in one and inactive in another. Activity calls are given as the source filed them.

Among the data in PubChem BioAssay (NCI) are growth values, retold here.

For one experiment, the system named is EKVX NSCLC. As to the kind of experiment: NCI-60 one-dose screen, 48 h (100 = growth as untreated, 0 = no growth, -100 = all killed). Conditions: 0.25 µM. On the procedure: Growth inhibition of the EKVX human Non-Small Cell Lung tumor cell line is measured as a screen for anti-cancer activity. Cells are grown in 96 well plates and exposed to the test compound for 48 hours. Compounds are tested at a single concentration, which is 10^-5 M for most compounds. The reported endpoint is percent growth (GI% or GIPRCNT), where numbers from 0 - 100% represent growth inhibition, and numbers from -100% - 0 represent cell death. For example, a value of 40 represents 60% growth inhibition. A value of 0 means no net growth occurred over the course of the experiment. A value of -40 indicates 40% of cells at the beginning of the experiment died by the end of the experiment. A value of -100 means all cells are dead at the end of the experiment.
NCI-60 Human Tumor Cell Lines Screen was performed using the standard one-dose NCI protocol, which is described in more detail at https://dtp.cancer.gov/discovery_development/nci-60/default.htm.
Compounds with GIPRCNT values below 10 were considered active. Activity score was based on GIPRCNT using the following formula: […]
Score is 0 for GIPRCNT values of 100 or above, 50 for GIPRCNT values of 0, and 100 for GIPRCNT values of -100.
Take `CCCCCCCCCCCCCCCc1ccc(Cl)c(O)c1Cl` (tested in a mixture with another compound): the growth is 79.8% (inactive).

Still in this experiment, the particulars now being: 1 µM.
`CNC(=O)c1cc(Oc2ccc(CC(=O)Nc3cc(C(C)(C)C)nn3C)cc2)ccn1`: the growth is 73.5% (inactive).

The experiment is the same for the next values; noted with them: 10 µM.
For `COc1ccc(Cl)cc1C(=O)NCCc1ccc(S(=O)(=O)NC(=O)NC2CCCCC2)cc1`, the growth is 95.5% (inactive) and 99.6% (inactive). As for `CC1(C)OB(c2ccc(Cn3cc(F)c(=O)[nH]c3=O)cc2)OC1(C)C`, the growth was 106% (inactive). On the same count and under the same terms, in the case of `Cc1[nH]c(-c2nc3ccccc3[nH]2)c(C)c1C(=O)NC(C)C1CCCCC1` (stereo not given) it was 93.2% (inactive); in that of `CCCCCCCCCCCCCCCc1ccc(Cl)c(O)c1Cl` (tested in a mixture with another compound), 106% (inactive). As for `CNC(=O)c1cc(Oc2ccc(CC(=O)Nc3cc(C(C)(C)C)nn3C)cc2)ccn1`, the growth was 62% (inactive).

Still in this experiment, the particulars now being: 10 µM unless noted.
In the case of `CCN(CC)CCNc1cc(-c2cccc(OC(F)(F)F)c2)nc2ccc(N3CCCC3)cc12`, the growth is 73.5% (inactive) and 59.5% (inactive) and 42.8% (inactive). On the same count and under the same terms, with `CCN(CC)CCNc1ccc(C)c2sc3ccccc3c(=O)c12` (tested in a mixture with another compound) the figure was 68.6% (inactive) and 86.6% (inactive). Same read-out and setting: in the case of `OCc1ccccn1` it was 110% (inactive). For `CC1=NN(c2ccccc2)C(=O)C1C(=O)c1ccccc1` (stereo not given), the growth was 95% (inactive). The same measure, in the same setting: with `O=C1c2ccccc2C(=O)N1/N=C/c1ccc2c(c1)OCO2` the figure was 116% (inactive).

With `CO/N=C/C=C\C(=O)N/C=C/C[C@H]1/C=C/[C@H](O)/C=C\C=C\c2cccc(O)c2C(=O)O1`, the growth is 35.1% (inactive) and 47.9% (inactive).

Take `O=C1OC2(c3ccccc31)c1ccc(O)c(O)c1Oc1c2ccc(O)c1O`: the growth is 105% (inactive) and 128% (inactive).

For `COc1ccc2cc3[n+](cc2c1OC)CCc1cc2c(cc1-3)OCO2`, the growth was 26.3% (inactive) and 65.5% (inactive). The same measure, in the same setting: with `COc1cc(C(=O)N/N=C/c2ccc(N(C)C)cc2)cc(OC)c1OC` the figure was 75.7% (inactive); with `CN(C)c1ccc(/C=C(\C#N)c2ccccc2)cc1`, 53.9% (inactive) and 45.7% (inactive) and 56.9% (inactive); with `O=[N+]([O-])c1ccc(/C=N\NC(=S)Nc2ccc(F)cc2)cc1`, 91.9% (inactive) and 102% (inactive). With `c1ccc2c(CC3=NCCN3)cccc2c1`, the growth was 113% (inactive) and 102% (inactive).

For the compound `CN1CCN(c2ccc3nc(-c4c(N)c5c(F)cccc5[nH]c4=O)[nH]c3c2)CC1`, the growth was -82.3% (active) and 54.7% (inactive). Same read-out and setting: with `O=C(O)CN(CCN(CC(=O)O)CC(=O)O)CCN(CC(=O)O)CC(=O)O` the figure was -24.9% (active) and 105% (inactive) and 111% (inactive); with `Clc1ccc(SSc2ccc(Cl)cc2)cc1`, 103% (inactive) and 68.6% (inactive). On the same count and under the same terms, with `Cc1cccc(/C=C\C(=O)c2ccccc2)c1` the figure was 97.8% (inactive) and 101% (inactive). On the same count and under the same terms, in the case of `Cn1c(=O)n(-c2ccc(C(C)(C)C#N)cc2)c2c3cc(-c4cnc5ccccc5c4)ccc3ncc21` it was 7.47% (active) and 2.62% (active); in that of `CC1CCCc2sc3nc(NNC(=O)c4cnccn4)n(-c4ccccc4)c(=O)c3c21` (stereo not given), 14.8% (inactive) and 7.14% (active); in that of `O=C(O)C1C2C=CC(C2)C1C(=O)O` (stereo not given), 120% (inactive). In the case of `CC(=O)NC(Cc1ccccc1)C(=O)Oc1ccc2ccccc2c1` (stereo not given), the growth is 114% (inactive) and 96.4% (inactive).

For the compound `OC1CCC(Oc2cccc3cnc(Nc4ccc5nc[nH]c5c4)nc23)CC1` (stereo not given), the growth is -33.9% (active) and 52.7% (inactive). Take `O=C=NC(c1ccccc1)(c1ccccc1)c1ccccc1`: the growth was 111% (inactive).

In the case of `COc1ccccc1/C=N\N=C(N/N=C/c1ccccc1OC)N/N=C/c1ccccc1OC`, the growth is 74.4% (inactive) and 48.3% (inactive). Turning to `CC1CCCC(=O)O1` (stereo not given), the growth is 102% (inactive). Still for that read-out and setting: in the case of `O=C(/C=C\c1ccnc2ccccc12)c1ccc([N+](=O)[O-])cc1` it was 75.3% (inactive); in that of `CC(C)N=c1cc2n(-c3ccc(Cl)cc3)c3ccccc3nc-2cc1Nc1ccc(Cl)cc1`, 39.6% (inactive) and 23% (inactive) and 12.3% (inactive); in that of `O=C1c2ccccc2C(=O)c2c(NCCNCCO)ccc(NCCNCCO)c21`, 38.4% (inactive) and 48.9% (inactive). Turning to `Cc1ccc(NCSc2ccc(Cl)cc2)cc1`, the growth was 92.7% (inactive) and 77.3% (inactive). On the same count and under the same terms, with `CC(=O)Oc1cc(C(=O)O)cc(OC(C)=O)c1OC(C)=O` the figure was 84.3% (inactive) and 105% (inactive).

The same experiment, now with this note: 30 µM.
Regarding `CNC(=O)c1cc(Oc2ccc(CC(=O)Nc3cc(C(C)(C)C)nn3C)cc2)ccn1`, the growth is 49.2% (inactive).

The same experiment, now with this note: 50 µM.
For `CC1(C)OB(c2ccc(Cn3cc(F)c(=O)[nH]c3=O)cc2)OC1(C)C`, the growth is 72.1% (inactive).

The experiment is the same for the next values; noted with them: 100 µM.
As for `COc1ccc(Cl)cc1C(=O)NCCc1ccc(S(=O)(=O)NC(=O)NC2CCCCC2)cc1`, the growth was 58.6% (inactive). For `Cc1[nH]c(-c2nc3ccccc3[nH]2)c(C)c1C(=O)NC(C)C1CCCCC1` (stereo not given), the growth was -84.9% (active).
